# Data reported in PubChem BioAssay (NCATS).
# Results filed as inconclusive are left out. The source made the active and inactive calls. Calls follow the shape of the dose curve; as a rule, active = well fitted curve in the direction sought with a large enough effect; inconclusive = small, poorly fitted or top-dose-only effect, or another doubt; inactive = no such curve, though single readings can be large or run the other way.
# Molecular target: Metallo-beta-lactamase type 2 (Klebsiella pneumoniae) (UniProt C7C422)
# Sequence (C7C422 whole entry, looked up): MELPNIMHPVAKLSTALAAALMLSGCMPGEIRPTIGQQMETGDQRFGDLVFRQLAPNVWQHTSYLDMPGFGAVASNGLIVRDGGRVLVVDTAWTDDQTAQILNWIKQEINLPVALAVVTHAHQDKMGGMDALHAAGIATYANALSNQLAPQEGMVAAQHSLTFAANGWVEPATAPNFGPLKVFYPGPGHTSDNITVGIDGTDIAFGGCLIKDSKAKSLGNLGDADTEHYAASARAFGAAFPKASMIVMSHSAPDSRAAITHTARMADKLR
# Assay: qHTS to identify inhibitors of the New Delhi Metallo-beta-lactamase (NDM): assay validation screen against the NCATS LOPAC Collection (AID 1794843)
# Conditions: NDM-1 enzyme, nitrocefin hydrolysis, absorbance 485 nm; series mostly up to 38.4 µM; activity change, negative = inhibition: at the top concentration
# How it was run: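 Absorbance at 485 nm from nitrocefin turnover (50 uM solution added), read at plateau, gives the read-out. Compounds in DMSO were incubated first with 2 nM final NDM-1 in pH 7.0 HEPES buffer containing 1 uM ZnSO4 and 0.01% Tween20.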
# % is scaled to controls: 0 for no effect and ±100 for the full control effect.
row,SMILES,"activity change, negative = inhibition"
1,CCCCCCCCCCCCCCC[C@H](O)[C@H](N)CO,-2.39% (inactive)
2,c1ccc(C2CN3CCSC3=N2)cc1 (stereo unspecified),-3.43% (inactive)
3,c1ccc(CN2CCC3(CCCc4ccccc43)CC2)cc1,-1.69% (inactive)
4,NC1CONC1=O (stereo unspecified),-14.1% (inactive)
5,C[C@H]1CC2C3CCC4=CC(=O)C=C[C@]4(C)[C@@]3(Cl)[C@@H](O)C[C@]2(C)[C@@]1(O)C(=O)CO (stereo partly specified),-1.25% (inactive)
6,COc1ccc(NC(=O)c2ccc(-c3ccc(-c4noc(C)n4)cc3C)cc2)cc1N1CCN(C)CC1,5.19% (inactive)
7,Nc1ccc(N2C(=O)c3ccccc3C2=O)c(Cl)c1,-2.16% (inactive)
8,O=C(O)c1cccnc1C(=O)O,-0.866% (inactive)
9,COc1ccccc1N1CCN(CCCCN2C(=O)c3ccccc3C2=O)CC1,2.92% (inactive)
10,N[C@H](C(=O)O)c1cc(O)cc(O)c1,3.27% (inactive)
11,CCCCCCCC/C=C\CCCCCCCC(=O)NCCc1ccc(O)c(O)c1,-3.27% (inactive)
12,COc1cccc(OC)c1OCCNCC1CSc2ccccc2O1 (stereo unspecified),0.788% (inactive)
13,N#CC(C#N)=C(N)/C(C#N)=C/c1ccc(O)cc1,8.75% (inactive)
14,O=C1NC(=O)c2cc(Nc3ccccc3)c(Nc3ccccc3)cc21,-2.82% (inactive)
15,NC(C(=O)N[C@@H]1C(=O)N2C(C(=O)O)=C(Cl)CS[C@H]12)c1ccccc1 (stereo partly specified),12.3% (inactive)
16,CSC(=N)N,-11.6% (inactive)
17,C[C@H](O)C(=O)C1=Nc2c(nc(N)[nH]c2=O)NC1,17.6% (inactive)
18,COc1ccc(CCn2nnnc2C2(c3ccc(C)cc3)CC2)cc1,3.87% (inactive)
19,CC(=O)O[C@H]1Cc2ccccc2N(C(N)=O)c2ccccc21,-0.59% (inactive)
20,CCCCCCCCCCC/C=C\C(C)(C)/C=C\CCCC(=O)O,0.27% (inactive)
21,CC(C)NC[C@H](O)COc1ccc(CC(N)=O)cc1,-1.01% (inactive)
